DRD3 antagonist: antagonists of human D3 dopamine receptor; D3R cells, DiscoveRx beta-arrestin luminescence, antagonist mode; active compounds read low; max response, negative = inhibition, %; 360,000 compounds, 2.5% hits; AID 652054; in the data active = max response below about -50%; inconclusive = no clear call, values can overlap the other calls; also: % is scaled to controls: 0 for no effect and ±100 for the full control effect
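Cells expressing the human receptor were seeded at 1500 cells/well, incubated overnight at 37 degrees C in 5% CO2, then exposed to library compounds with dopamine controls for 90 minutes at 37 degrees C before luminescent detection.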
D1 antag: blocks dopamine activation of the human D1 receptor; P21728; HEK293 TREx D1 cells, calcium flux, dopamine EC80; active compounds read low; activity change, negative = inhibition, % at 10 µM; 360,000 compounds, 3.2% hits; in the data active = activity change below about -30%; also: % is scaled to controls: 0 for no effect and ±100 for the full control effect
Target sequence (P21728 whole entry, looked up): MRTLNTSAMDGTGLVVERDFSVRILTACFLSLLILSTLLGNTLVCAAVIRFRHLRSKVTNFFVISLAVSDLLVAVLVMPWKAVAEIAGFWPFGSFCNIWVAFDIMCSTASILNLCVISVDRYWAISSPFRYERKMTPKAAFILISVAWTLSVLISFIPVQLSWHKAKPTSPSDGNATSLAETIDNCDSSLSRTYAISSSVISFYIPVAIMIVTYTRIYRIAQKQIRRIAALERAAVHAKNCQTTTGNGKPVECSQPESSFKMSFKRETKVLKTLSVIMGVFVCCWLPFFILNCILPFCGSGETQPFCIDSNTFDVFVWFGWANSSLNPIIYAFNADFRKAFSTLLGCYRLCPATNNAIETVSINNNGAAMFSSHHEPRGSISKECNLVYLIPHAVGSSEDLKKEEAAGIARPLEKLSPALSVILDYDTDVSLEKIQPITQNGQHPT
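Compound effects on dopamine-evoked calcium signalling were measured in tetracycline-induced HEK293 Trex D1 cells. Dopamine at EC80 followed a 180 s compound pre-read, and fluorescence was tracked kinetically for 180 s more.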
D1 agonist: human D1 receptor agonism; P21728; HEK293 T-REx D1 cells, calcium flux, agonist mode; activation, % at 2 µM; 360,000 compounds, 1% hits; in the data active = activation above about 30%; also: 0% is about no effect
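Inducible HEK293 T-REx D1 cells, force-coupled to calcium signalling, were plated at 4000 cells/well with tetracycline and held overnight at 30 C. After no-wash calcium dye loading, compound-evoked calcium rise over 180 s flagged agonists.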
DRD3 agonist: agonists of human D3 dopamine receptor; P35462; D3R DiscoveRx beta-arrestin cells, luminescence, 90 min; max activation, %; 410,000 compounds, 0.58% hits; in the data active = max activation above about 30%; also: 0% is about no effect
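Agonist mode: compounds and dopamine controls were applied to plated cells for 90 min at 37 degrees C after an overnight attachment at 1500 cells/well. Luminescent read-out followed 30 - 60 minutes at room temperature with DiscoveRx detection reagent.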
BCR signal inh: inhibitors of chronic active B-cell receptor signaling; 340,000 compounds, 0.05% hits; Potency, µM (series often up to 46.1 µM), without a hit: at the highest dose activity change, negative = inhibition, hits mostly inhibitors; AID 493014; ABC-DLBCL IkBa-CBG/CBR reporter, luminescence ratio, 4 h; active = well fitted inhibition curve with a large enough effect in the signal ratio, with a control signal flat, not every such curve was filed as active; inconclusive = small, poorly fitted or top-dose-only effect, or effect the other way, or a change in a side signal; the % refers to the signal ratio;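 also: potency is read from the fitted curve at half-maximal effect; plate controls were basal doxycycline-induced cells for no effect and cells given 10 µM MG132 for full effect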
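Compounds up to 46 uM were incubated four hours with TMD8 cells whose green CBG68 luciferase is fused to IkappaBalpha; red CBR luminescence normalised the signal, and concentration-effect curves were fitted to fusion, red and ratio data.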
D1 PAM: potentiators of human D1 dopamine receptor | potentiation, % at 10 µM | HEK293 TREx D1 cells, calcium flux, dopamine EC20 potentiation | AID 504651 | 360,000 compounds, 0.036% hits; in the data active = potentiation above about 30%; also: 0% is about no effect
The depositor's hits bear a star; ? = inconclusive; . = not tested or not shown; ! = a repeat was not active. This is a sample that favours compounds with a hit; in the whole collection about 6% have one here.

SMILES	DRD3 antagonist	D1 antag	D1 agonist	DRD3 agonist	BCR signal inh	D1 PAM
CC(=NNc1nc2ccccc2s1)c1ccncn1	-57*	.	.	-9	.	.
Cc1ccc(CNC(=O)c2cn(C)c3ccc(S(=O)(=O)N4CCC(C)CC4)cc3c2=O)cc1	.	-18	-1	-17	.	1
N#Cc1ccccc1CSc1nnc2ccc3ccccc3n12	.	-2	-3	1	.	1
O=c1cc(CN2CCN(C/C=C/c3ccccc3)CC2)c2cc(O)ccc2o1	-62*	-33*	11	-11	?	3
CC(=O)Nc1ccc(S(=O)(=O)N2CCC(c3nc4ccc(C)cc4[nH]3)CC2)cc1	-92*	-23	0	-1	0%	-6
O=S(=O)(c1ccc(Cl)cc1)N1CCN(c2nc(-c3cccc(Br)c3)nc3ccccc23)CC1	.	-13	1	.	.	4
CC(=O)NC1=NC(=O)/C(=C/c2cn(C(C)=O)nc2-c2ccccc2)S1	0	33	4	-1	?	-4
CCCc1noc(-c2ccc(NCc3ccc(C)cc3)c([N+](=O)[O-])c2)n1	.	-7	1	-4	.	2
COC(=O)c1c(-c2ccc(S(C)(=O)=O)cc2)sc2cc(OC)ccc12	67	.	.	31*	?	.
CCc1nc2ccc(C(=O)N(C)CCN(C)C)cn2c1N(C)Cc1cc2ccccc2s1	-69*	.	.	-27	.	.
COCCN(Cc1cc2cccc(C)c2[nH]c1=O)C(=O)c1ccccc1	-8	1	-3	1	-1%	-3
Cc1nnc(SCc2ccccc2Cl)c2cc3occc3n12	.	4	4	6	.	3
COc1ccc(CCN2C(=O)/C(=C\c3ccco3)SC2=S)cc1OC	17	-6	5	59*	?	9
NS(=O)(=O)c1ccc(NC(=O)COc2ccc(C(=O)c3ccc(F)cc3)cc2)cc1	18	-27	4	-10	-14%	-13
CCN(CC)S(=O)(=O)c1ccc(NC(=O)c2ccccc2N(C)S(C)(=O)=O)cc1	-15	-24	0	-9	13%	-1
COc1ccc(-c2ccc(SCC(=O)N3CCOCC3)nn2)cc1	?	-31*	7	7	-5%	-14
Cc1ccc(C(=O)CN2/C(=C(\O)c3ccccc3)C(=O)c3ccccc3S2(=O)=O)c(C)c1	-50*	-7	3	-4	?	-2
CCOC(=O)N1CCc2c(sc3c2C(=O)NC(c2ccc(C(=O)OC)cc2)N3)C1 (stereo not given)	.	2	-2	-12	.	1
CCOc1ccc(CN(C(=O)c2cccs2)C2CCS(=O)(=O)C2)cc1 (stereo not given)	-9	-43*	2	2	1%	-8
COC(=O)c1ccc(Nc2ncnc3c2cnn3C)cc1	.	13	-4	-7	?	2
O=C(Cn1c(=O)ccc2cc(S(=O)(=O)N3CCCC3)ccc21)Nc1ccc(Cl)cc1	.	5	0	6	.	-1
O=C(O)C1CCN(S(=O)(=O)c2ccc(N3CCCC3C(=O)O)c([N+](=O)[O-])c2)CC1 (stereo not given)	-82*	-10	4	-20	-1%	-8
Cc1ccc(CNCCCSc2nc(C)cc(C)n2)cc1	-92*	-10	9	-26	-4%	-7
O=C(Nc1ccc2oc(-c3cccnc3)nc2c1)c1ccccc1F	.	7	1	-3	.	-1
O=C(NCc1cccnc1)NC1(C(F)(F)F)Oc2ccccc2O1	9	-42*	-1	-1	0%	1
SMILES	DRD3 antagonist	D1 antag	D1 agonist	DRD3 agonist	BCR signal inh	D1 PAM
COC(=O)/C(=C\C=C\c1ccccc1)NC(=O)c1ccccc1	-14	-30*	0	-4	-20%	-5
Cc1cccnc1C(NC(=O)C1CCN(Cc2ccc(Oc3ccccc3)cc2)CC1)c1ccccc1 (stereo not given)	-81*	.	.	-22	.	.
O=C(Nc1ccc(F)cc1)c1cccc(N2C(=O)C3C4C=CC(C5CC45)C3C2=O)c1 (stereo not given)	-8	-38*	13	-5	?	-2
CCCc1cc(N2CCCC(C(=O)Nc3c(OC)cccc3OC)C2)n2ncnc2n1 (stereo not given)	-5	-2	2	31*	-3%	-2
CC(=O)N1CCc2cc(S(=O)(=O)NC(Cc3ccccc3)C(=O)Nc3cc(C)cc(C)c3)ccc21 (stereo not given)	.	20	3	-4	.	-1
COc1ccc(NC(=O)CCN2CCCCCC2)c(OC)c1	-55*	-13	2	-24	0%	-2
CC(C)Nc1ccc(Nc2ccnc3cc4ccccc4cc23)cc1	-79*	-26	3	-26	15%	-6
CC(C)Oc1ccc(F)cc1-c1cc(C(=O)NC2CCCCC2)[nH]n1	0	.	.	-15	.	.
CCCNC(=O)C1(C)CCN(Cc2ccc(-c3ccccc3)o2)C1 (stereo not given)	-79*	.	.	-23	.	.
O=C(CN1CCCCC1)N1CCc2ccccc21	-86*	-2	2	-23	0%	-8
O=C(NC1CCCCC1)C(c1ccnc2ccccc12)n1c(=O)c(-c2cc3ccccc3[nH]2)nc2ccccc21 (stereo not given)	15	.	.	6	.	.
CN(C(=O)c1cc(S(=O)(=O)N2CCc3ccccc32)cn1C)C1CCCCC1	-21	-54*	3	-3	2%	1
O=c1cc(NS(=O)(=O)c2ccccc2)nc(SCc2ccc(Cl)cc2)[nH]1	9	-36*	18	10	-2%	-6
O=C(Nc1ccccc1)NC1CCN(Cc2ccccc2)CC1	.	2	8	.	0%	-2
COc1ccccc1NC(=O)c1ncn(-c2ccccc2)n1	.	-14	1	1	.	0
COc1cccc(CNCc2ccc(OC)cc2OC)c1	-5	-15	6	-4	2%	-7
CC(=O)NC(Cc1cccc(C)c1)C(=O)NC1CCN(S(=O)(=O)c2ccccc2)CC1 (stereo not given)	2	-36*	2	2	4%	-6
COc1ccc(NS(=O)(=O)c2cccc(C(=O)OCC(=O)N3CCN(c4ccc(OC)cc4)CC3)c2)cc1	23	-69*	7	7	22%	4
Cc1ccc(S(=O)(=O)C2(C(=O)Nc3cccnc3)CC2)cc1	-63*	37	1	-6	7%	5
CC(=O)N1CCCC1c1nc2ccccc2n1Cc1cccc(Cl)c1 (stereo not given)	.	-33*	3	-4	.	6
O=C(CSc1cccc[n+]1[O-])N1CCCCCC1	8	-34*	3	-2	0%	1
CCN(CC)S(=O)(=O)c1ccc(Cl)c(C(=O)NC2CCN(Cc3ccccc3)CC2)c1	-65*	-8	6	-6	0%	-5

Bioassay records from PubChem BioAssay.
